From ChEMBL document CHEMBL1201862, “PubChem BioAssay data set” (2004) come the findings set out here.

Out of some 55,000 sequences screened, about 5,800 (11%) were called active. Cut-off read from the data, not from the text of the source: active = GI50 up to about 1.1 µM and inactive = higher. The full list was thinned out, with actives kept by preference. Potency and affinity values are given separately.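 Assay format: 96-well plates, 48-hour exposure. Here, GI50 denotes the concentration required for 50% inhibition of growth.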

The test has as its system CCRF-CEM. The test is described as follows: NCI tumour cell line growth inhibition, 48 h.
“[Bis(aminomethyl)pentamethylenesilane]dichloropaltinum(II), CHEMBL2146202” returned a GI50 of 0.202 µM.

“[Bis(aminomethyl)diethylsilane]tetrachloroplatinum(IV), CHEMBL2146203” registered a GI50 of 0.283 µM.

As to “mu-(1,7-nanodiamine-N,N')bis-(cis-aminedichloroplatimum (II)), CHEMBL2146215”, the GI50 came to 0.925 µM.

The substance “[Bis(aminomethyl)tetramethylenesilane]dichloropaltinum(II), CHEMBL2146205” registered a GI50 of 1.56 µM.

As to “[Bis(aminomethyl)dimethylsilane]dichloroplatinum (II), CHEMBL2146201”, the GI50 was determined as 3.66 µM.

With “[Bis(aminomethyl)pentamethylenesilane]tetrachloropaltinum(IV), CHEMBL2146204”, the GI50 was 0.0953 µM.

Substance “ACRIFLAVINE HYDROCHLORIDE, CHEMBL5219995” showed a GI50 of 0.233 µM.

CISPLATIN, CHEMBL11359 came in with a GI50 of 1.12 µM.

Substance “cis-Bis[[(trimethylsilyl)methyl]amino]tetrachloroplatinum(IV), CHEMBL2146191” gave a GI50 of 1.23 µM.

“[Bis(aminomethyl)tetramethylenesilane]tetrachloropaltinum(IV), CHEMBL2146189” returned a GI50 of 0.246 µM.

In the case of “[Bis(aminomethyl)dimethylsilane]tetrachloroplatinum(IV), CHEMBL2146190”, the GI50 was determined as 0.805 µM.

The substance “[Bis(aminomethyl)ethylmethylsilane]tetrachloroplatinum(IV), CHEMBL2146192” displayed a GI50 of 0.381 µM.
